# Assay results taken from PubChem BioAssay (EPA / NIEHS).
# Calls of active or inactive are those of the source. The calls were made as follows: active = hit-call score of the fitted dose curve at least 0.9, where 1 is the maximum; inactive = score below 0.9.
# Columns and labels:
# [1] = APR_HepG2_P-H2AX_72hr: Apredica 72-hour HepG2 Assay for H2AX Phosphorylation (AID 2282916); conditions: imaging, actives raise or lower the signal;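 also: phospho-histone H2A.x immunostain intensity per cell marking DNA damage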
# Outline: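 HepG2 human liver cells were exposed for 72 hr to compounds at 0.39–200 uM (10 concentrations, duplicate per plate) in 0.5% v/v DMSO. Fixed, permeabilized cells were immunolabeled for phospho-histone H2A.x with Hoechst 33342 and imaged by HCS fluorescence; bidirectional fit versus DMSO.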
# [2] = APR_HepG2_MitoMembPot_72hr: Apredica 72-hour HepG2 Assay for Mitochondrial Membrane Potential (AID 2282917); conditions: imaging, actives raise or lower the signal
# Outline: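 HepG2 cells dosed 72 hr with compound at 0.39–200 uM in duplicate, 0.5% v/v DMSO final. Mitochondria stained with 250 nM MitoTracker Red CMXRos for 30 min before formaldehyde fixation, imaged by high-content fluorescence; bidirectional fit versus DMSO.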
# [3] = APR_HepG2_MitoticArrest_72hr: Apredica 72-hour HepG2 Assay for Mitotic Arrest (AID 2282918); conditions: high-content imaging, actives raise or lower the signal
# Outline: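 Read-out is phospho-histone H3 immunofluorescence with Hoechst nuclear segmentation, imaged at 20x. Human HepG2 liver cells received ten concentrations (0.39–200 uM, final DMSO 0.5% v/v) for 72 hr before fixation. Gain or loss of signal was fitted relative to DMSO.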
# [4] = APR_HepG2_MicrotubuleCSK_72hr: Apredica 72-hour HepG2 Assay for Microtubule CSK Stabilty (AID 2282919); conditions: HepG2 microtubule cytoskeleton, high-content imaging, actives raise or lower the signal
# Outline: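 HepG2 cells were exposed 72 hr to compound at 0.39–200 uM in duplicate (0.5% DMSO final), then fixed and permeabilized. Alpha-tubulin immunofluorescence was imaged by high-content microscopy, with bidirectional fitting against DMSO and taxol as positive control.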
# [5] = APR_HepG2_P-H2AX_24hr: Apredica 24-hour HepG2 Assay for H2AX Phosphorylation (AID 2282920); conditions: high-content imaging, actives raise or lower the signal
# Outline: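 HepG2, 24 hr, cpd 0.39–200 uM (10 conc, duplicate), DMSO 0.5% v/v final. Fix 3.7% formaldehyde, Triton X-100 permeabilize, anti-phospho-H2A.x 1:200 + Hoechst 2 ug/mL. Imaged, bidirectional fit vs DMSO.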
# [6] = APR_HepG2_StressKinase_72hr: Apredica 72-hour HepG2 Assay for Stress Kinase (AID 2282921); conditions: HepG2 stress kinase (phospho-c-Jun) imaging, actives raise or lower the signal
# Outline: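 Cells were exposed for 72 h to ten concentrations (0.39–200 uM, duplicate) at 0.5% v/v DMSO final, then fixed with 3.7% formaldehyde, permeabilized and immunostained for phospho-c-Jun (Cy3 secondary) with Hoechst nuclear counterstain.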
# [7] = APR_HepG2_StressKinase_24hr: Apredica 24-hour HepG2 Assay for Stress Kinase (AID 2282922); conditions: HepG2 stress kinase (phospho-c-Jun) imaging, actives raise or lower the signal
# Outline: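 HepG2 cells exposed 24 h to 0.39–200 uM compound in duplicate (0.5% v/v DMSO final). Cells fixed in 3.7% formaldehyde, permeabilized and immunostained for phospho-c-Jun; read by high-content fluorescence imaging, fitted bidirectionally against DMSO.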
# [8] = APR_HepG2_p53Act_72hr: Apredica 72-hour HepG2 Assay for p53 Activation (AID 2282923); conditions: high-content imaging, actives raise or lower the signal;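 also: average cellular p53 protein immunofluorescence intensity in HepG2 cells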
# Outline: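 Cells were dosed for 72 hr with compounds at 0.39–200 uM in duplicate (final DMSO 0.5% v/v), then fixed in 3.7% formaldehyde, permeabilized with Triton X-100 and immunostained for p53 (Cy5) with Hoechst 33342 nuclear counterstain.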
# [9] = APR_HepG2_MitoMass_72hr: Apredica 72-hour HepG2 Assay for Mitochondrial Mass (AID 2282924); conditions: high-content imaging, actives raise or lower the signal;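 also: MitoTracker Red CMXRos stain intensity per cell imaged as mitochondrial mass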
# Outline: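 HepG2 cells dosed 72 hr at 0.39–200 uM (0.5% DMSO), in duplicate. MitoTracker Red CMXRos 250 nM loaded 30 min before formaldehyde fixation; high-content fluorescence imaging, bidirectional fit versus DMSO.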
# [10] = APR_HepG2_NuclearSize_72hr: Apredica 72-hour HepG2 Assay for Nuclear Size (AID 2282925); conditions: high-content imaging, actives raise or lower the signal
# Outline: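 HepG2 cells dosed 72 h at 0.39–200 uM (10 concentrations, duplicate) in 0.5% v/v DMSO final. Fixed, Hoechst 33342-stained nuclei imaged; nuclear diameter measured by automated image analysis. Bidirectional fit versus DMSO.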
SMILES,AC50 [1],AC50 [2],AC50 [3],outcome [4],AC50 [5],outcome [6],outcome [7],AC50 [8],outcome [9],outcome [10],outcome [1],outcome [2],outcome [3],outcome [5],outcome [8],AC50 [9],AC50 [6],AC50 [10],AC50 [7],AC50 [4]
Oc1ccc2c(c1)-c1ccccc1C2,89 µM (active),106 µM (active),80.3 µM (active),inactive,117 µM (active),inactive,inactive,47.7 µM (active),inactive,inactive,–,–,–,–,–,–,–,–,–,–
COc1ccc2sc(C(=O)Nc3nnn[nH]3)c(OC(C)C)c2c1,–,–,–,inactive,–,inactive,inactive,–,inactive,inactive,inactive,inactive,inactive,inactive,inactive,–,–,–,–,–
CCOC(=O)COc1ccc2c(c1)CC(NCC(O)c1cccc(Cl)c1)CC2 (stereo not given),–,–,23.1 µM (active),inactive,23.2 µM (active),inactive,inactive,–,inactive,inactive,inactive,inactive,–,–,inactive,–,–,–,–,–
CC[C@H](C)C(=O)O[C@H]1C[C@@H](C)C=C2C=C[C@H](C)[C@H](CC[C@@H]3C[C@@H](O)CC(=O)O3)[C@H]21,5.29 µM (active),–,4.53 µM (active),inactive,2.46 µM (active),inactive,inactive,3.64 µM (active),–,inactive,–,inactive,–,–,–,131 µM (active),–,–,–,–
O=C(O)c1cc(N=Nc2ccc(S(=O)(=O)Nc3ccccn3)cc2)ccc1O,–,88.8 µM (active),–,inactive,–,inactive,inactive,–,inactive,inactive,inactive,–,inactive,inactive,inactive,–,–,–,–,–
O=C(O)c1cccc(N(Cc2cccnc2)c2ccc(OC(F)F)c(OC(F)F)c2)c1,6.52 µM (active),–,4.04 µM (active),inactive,30.8 µM (active),–,inactive,4.01 µM (active),inactive,–,–,inactive,–,–,–,–,15.4 µM (active),17.4 µM (active),–,–
Cc1ccc(N)cc1O,–,1.02 µM (active),–,inactive,–,inactive,inactive,–,inactive,inactive,inactive,–,inactive,inactive,inactive,–,–,–,–,–
O=C(OC[C@H]1O[C@@H](OC(=O)c2cc(O)c(O)c(OC(=O)c3cc(O)c(O)c(O)c3)c2)[C@H](OC(=O)c2cc(O)c(O)c(OC(=O)c3cc(O)c(O)c(O)c3)c2)[C@@H](OC(=O)c2cc(O)c(O)c(OC(=O)c3cc(O)c(O)c(O)c3)c2)[C@@H]1OC(=O)c1cc(O)c(O)c(OC(=O)c2cc(O)c(O)c(O)c2)c1)c1cc(O)c(O)c(OC(=O)c2cc(O)c(O)c(O)c2)c1,–,15.1 µM (active),–,inactive,–,inactive,inactive,23.2 µM (active),–,–,inactive,–,inactive,inactive,–,14.5 µM (active),–,18.7 µM (active),–,–
O=c1[nH]c2ccc(S(=O)CCN3CCC(Cc4ccc(F)cc4)CC3)cc2o1 (stereo not given),111 µM (active),–,–,inactive,–,inactive,inactive,–,inactive,inactive,–,inactive,inactive,inactive,inactive,–,–,–,–,–
CCCCCCc1ccc(O)cc1O,–,–,33.7 µM (active),inactive,101 µM (active),inactive,–,–,inactive,inactive,inactive,inactive,–,–,inactive,–,–,–,158 µM (active),–
CC(C)=CCC/C(C)=C\CO,–,–,–,inactive,–,inactive,inactive,–,–,inactive,inactive,inactive,inactive,inactive,inactive,94.5 µM (active),–,–,–,–
CCN(C(=O)c1cc(C)cc(OC[C@H](C)Nc2ccncc2)c1)C(C)C,–,–,–,inactive,–,inactive,inactive,–,inactive,inactive,inactive,inactive,inactive,inactive,inactive,–,–,–,–,–
CCc1cc(SCc2sc(-c3ccc(C(F)(F)F)cc3)nc2CN2CCN(c3ccc(OC)cc3)CC2)ccc1OCC(=O)O,48 µM (active),116 µM (active),45 µM (active),inactive,54.5 µM (active),inactive,inactive,59 µM (active),–,inactive,–,–,–,–,–,33.2 µM (active),–,–,–,–
COCCOc1cc2cc(C(=O)NC3CCN(C(C)C)CC3)n(CC(=O)Nc3ccc(Cl)cn3)c2cn1,–,–,63.2 µM (active),–,94.3 µM (active),inactive,inactive,–,inactive,inactive,inactive,inactive,–,–,inactive,–,–,–,–,83.7 µM (active)
Fc1ccccc1[C@@H](F)COC1CCC(Nc2ncnc3[nH]ncc23)CC1 (stereo not given in full),51.3 µM (active),–,60 µM (active),–,74.9 µM (active),inactive,inactive,55.6 µM (active),inactive,inactive,–,inactive,–,–,–,–,–,–,–,81.2 µM (active)
CCNc1ccccc1,–,–,–,inactive,–,inactive,inactive,–,inactive,inactive,inactive,inactive,inactive,inactive,inactive,–,–,–,–,–
CN(C)c1ccc(Cc2ccc(N(C)C)cc2)cc1,–,–,30.7 µM (active),–,–,inactive,inactive,–,inactive,inactive,inactive,inactive,–,inactive,inactive,–,–,–,–,37.4 µM (active)
Cc1[nH]cnc1C[C@H]1CCc2c(C)c3ccccc3n2C1=O,89 µM (active),–,98.8 µM (active),inactive,92.8 µM (active),–,–,95 µM (active),–,inactive,–,inactive,–,–,–,24.4 µM (active),65 µM (active),–,100 µM (active),–
